Experimental data: PubChem BioAssay (NCATS)
Inconclusive results are not listed. Calls of active or inactive are those of the source. The call rests on the fitted dose curve; in most records, active means well fitted cell-killing curve with a large enough effect; inconclusive means small, poorly fitted or top-dose-only effect, or effect the other way; inactive means no such curve, though single readings can be large or run the other way.
Potency means the concentration at half of the fitted maximal effect.

Experiment: Quantitative High-Throughput drug screen in 47 multiple myeloma cell lines against the NCATS MIPE library collection: Delta47_JCRB cell viability assay (AID 1918925; further: nearly all actives have a fitted effect of over 45% in size)
Details: Delta47 myeloma viability, CellTiter-Glo ATP, 48 h; series mostly up to 45.8 µM
Source text: PI: Beverly A. Mock Ph.D.
Laboratory of Cancer Biology and Genetics,
Center for Cancer Research, National Cancer Institute,
National Institute of Health, Bethesda, Maryland
Drug resistance and disease progression are common in multiple myeloma (MM) patients, underscoring the need for new therapeutic combinations. […] We hypothesized that effective combinations would reduce MYC expression and enhance p16 activity. […] These preclinical data identify potentially useful drug combinations for evaluation in drug-resistant MM and reveal potential mechanisms of combined drug sensitivity.
Described herein is the primary MIPE qHTS used to cherrypick compounds. Validated compounds were then further tested for potential synergistic activiy.
[1] Peat TJ, Gaikwad SM, Dubois W, Gyabaah-Kessie N, Zhang S, Gorjifard S, Phyo Z, Andres M, Hughitt VK, Simpson RM, Miller MA, Girvin AT, Taylor A, Williams D, D'Antonio N, Zhang Y, Rajagopalan A, Flietner E, Wilson K, Zhang X, Shinn P, Klumpp-Thomas C, McKnight C, Itkin Z, Chen L, Kazandijian D, Zhang J, Michalowski AM, Simmons JK, Keats J, Thomas CJ, Mock BA. Drug combinations identified by high-throughput screening promote cell cycle transition and upregulate Smad pathways in myeloma. Cancer Lett. 2023 Aug 1;568:216284. doi: 10.1016/j.canlet.2023.216284. Epub 2023 Jun 24. PMID: 37356470; PMCID: PMC10408729.
SEQUENCE No. (e.g., 1, 2, 3, etc.); […] (e.g., Cells, Incubation, Reagent, etc.); VALUE and DESCRIPTION.
1; Cells; 5 uL; white, solid bottom 1536-well Greiner assay plate.
2; Compounds; 23 nL; Kalypsis pin tool (Wako USA) equipped with a 1536-well pin head to transfer to the assay plates.
3; Incubation; 48 hours; 37C incubation.
4; Reagent;5uL; CellTiter Glo (Promega).
5; Detector; 425V; Luminescence; Viewlux PerkinElmer.
NOTES (numbers refer to Sequence numbers above)
1. The cell-based screening methods employed in this study were like those previously published. Briefly, the corresponding myeloma cell lines were screened in 1,536-well plates with 500 cells, 5-uL per well for inhibition of cell viability (assessed by measuring ATP levels with CellTiterGlo).
2. NCATS MIPE 4.0 library of approved and investigational drugs were added using the Kalypsis pin tool. Wells treated with DMSO only for 100% viability and media only wells for 0% viability were used as controls.
3. The assay plates were covered and incubated for 48 hours in a 37C, 5% CO2 incubator with controlled humidity.
4. After 48 hours, CellTilter-GloTM luminescent substrate mix (Promega) reagent was added to the assay plate and plates we incubated for 5 min at room temperature.
5. Signal was measured as median relative luminescence units on a ViewLux (PerkinElmer) multiplate reader.
[1] Heske CM, Davis MI, Baumgart JT, Wilson K, Gormally MV, Chen L, Zhang X, Ceribelli M, Duveau DY, Guha R, Ferrer M, Arnaldez FI, Ji J, Tran HL, Zhang Y, Mendoza A, Helman LJ, Thomas CJ. Matrix Screen Identifies Synergistic Combination of PARP Inhibitors and Nicotinamide Phosphoribosyltransferase (NAMPT) Inhibitors in Ewing Sarcoma. Clin Cancer Res. 2017 Dec 1;23(23):7301-7311. doi: 10.1158/1078-0432.CCR-17-1121. Epub 2017 Sep 12. PMID: 28899971; PMCID: PMC6636827.
With COc1cc2nc(-c3ccc(N4CCN(C)CC4)cc3)nc(NCCN3CCOCC3)c2cc1OC the Potency was 0.148 µM (active).
With C[C@H]1[C@H](NC(=O)C(=NOC(C)(C)C(=O)O)c2csc(N)n2)C(=O)N1S(=O)(=O)O the Potency was “inactive”.
For CN1[C@@H]2CCC[C@@H]1CC(NC(=O)c1nn(C)c3ccccc13)C2 (stereo not given in full), the Potency was “inactive”.
In the case of C[C@@H]1CCN(C(=O)CC#N)C[C@H]1N(C)c1ncnc2[nH]ccc12, the Potency is reported as “inactive”.
For CC1(C)CCC2=C(O1)c1ccccc1C(=O)C2=O, the Potency was 16.6 µM (active).
With COc1cc(Nc2ncc(F)c(Nc3ccc4c(n3)NC(=O)C(C)(C)O4)n2)cc(OC)c1OC the Potency was 1.18 µM (active).
With O=C(O)c1c(Cl)c(Cl)c(Cl)c(Cl)c1-c1c2cc(I)c(=O)c(I)c-2oc2c(I)c(O)c(I)cc12 the Potency was 14.8 µM (active).
With CC(C)(C)C(=O)Oc1ccc2c(c1)nc(NC(=O)c1cccc([N+](=O)[O-])c1)n2CCCO the Potency was “inactive”.
For CCNc1cc(NC2CCC(O)CC2)nc(Nc2ccc3c(ccn3Cc3ccccc3)c2)n1 (stereo not given), the Potency was 18.7 µM (active).
In the case of Cc1ccc(C(C)(O)c2nc3ccccc3s2)c(C)c1 (stereo not given), the Potency is reported as “inactive”.
In the case of O=C(NCc1ccncc1)C12C[C@H]3C[C@@H](C1)CC(c1ccc(Cl)cc1)(C3)C2, the Potency is reported as 16.6 µM (active).
In the case of O=C(O)c1ccc(-c2cc3cccnc3c(-c3ccc4nonc4c3)n2)cc1, the Potency is reported as 23.5 µM (active).
With Cc1c(O)cccc1C(=O)N[C@@H](CSc1ccccc1)[C@H](O)CN1C[C@H]2CCCC[C@@H]2C[C@@H]1C(=O)NC(C)(C)C the Potency was 20.9 µM (active).
With C=CCc1ccc(O)c(-c2ccc(O)c(CC=C)c2)c1 the Potency was 18.7 µM (active).
In the case of O=C(NCc1ccccc1)c1csc(Nc2ccncn2)n1, the Potency is reported as 14.8 µM (active).
With CC(C)(C(=O)NCC(F)(F)C(F)(F)F)C(=O)N[C@@H]1C(=O)Nc2ccccc2-c2ccccc21 the Potency was 20.9 µM (active).
With COc1ccc(-c2cc(=O)c3c(O)cc(O)cc3o2)cc1O the Potency was 4.69 µM (active).
With CNC(=O)c1ccc2cc(C3(O)CCn4cncc43)ccc2c1 (stereo not given) the Potency was “inactive”.
With O=c1cc(-c2ccc(O)cc2)oc2cc(O)cc(O)c12 the Potency was 10.5 µM (active).
With CC(=O)Nc1ccc([C@H](C)C(=O)Nc2ncc(C(C)C)s2)cc1 the Potency was 1.48 µM (active).
In the case of CN1CCN(CCOc2cc(OC3CCOCC3)c3c(Nc4c(Cl)ccc5c4OCO5)ncnc3c2)CC1, the Potency is reported as 23.5 µM (active).
For CC1(C)S[C@H]2[C@H](NC(=O)[C@@H](N)c3ccc(O)cc3)C(=O)N2[C@@H]1C(=O)O, the Potency was “inactive”.
In the case of CCN(CC)CCOc1ccc(C(=C(Cl)c2ccccc2)c2ccccc2)cc1, the Potency is reported as 29.6 µM (active).
In the case of COc1ccc2cc(-c3nc(-c4ccc(S(C)=O)cc4)[nH]c3-c3ccncc3)ccc2c1 (stereo not given), the Potency is reported as 16.6 µM (active).
For CC(C)=CC[C@@H](O)C1=CC(=O)c2c(O)ccc(O)c2C1=O, the Potency was 8.33 µM (active).
For N#CC(=C(N)Sc1ccccc1N)C(C#N)=C(N)Sc1ccccc1N, the Potency was 16.6 µM (active).
For CC(=O)Oc1cc2c(s1)CCN(C(C(=O)C1CC1)c1ccccc1F)C2 (stereo not given), the Potency was 3.32 µM (active).
In the case of Cc1nnc(C(C)C)n1C1C[C@H]2CC[C@@H](C1)N2CC[C@H](NC(=O)C1CCC(F)(F)CC1)c1ccccc1 (stereo not given in full), the Potency is reported as 16.6 µM (active).
With O=C(Nc1cccc(Br)c1)c1cccc(S(=O)(=O)N2CCCCCC2)c1 the Potency was 18.7 µM (active).
In the case of C[C@H](NC(=O)c1sccc1OCc1ccc(Cl)cc1)c1ccccc1, the Potency is reported as 20.9 µM (active).
In the case of N[C@H](CSC(c1ccccc1)(c1ccccc1)c1ccccc1)C(=O)O, the Potency is reported as 7.43 µM (active).
With COc1cccc(-c2cc(=O)c3ccccc3o2)c1N the Potency was 2.64 µM (active).
With CC(C)(C)OC(=O)N[C@H]1CCCCCC=C[C@@H]2C[C@@]2(C(=O)NS(=O)(=O)C2CC2)NC(=O)[C@@H]2C[C@@H](OC(=O)N3Cc4cccc(F)c4C3)CN2C1=O the Potency was “inactive”.
In the case of C=C1C(=O)OC2C=C(C)CCC=C(C)CCC12 (stereo not given), the Potency is reported as 18.7 µM (active).
In the case of O=c1cc(N2CCOCC2)oc2c(-c3cccc4c3sc3ccccc34)cccc12, the Potency is reported as 3.32 µM (active).
With CC1(C)CCC[C@@]2(C)[C@@H]1CC[C@@]1(C)OC(=O)C[C@H]21 the Potency was “inactive”.
With Cn1c(N2CCCCS2(=O)=O)nc(C(=O)NCc2ccc(F)cc2)c(O)c1=O the Potency was “inactive”.
For CO[C@H]1C=CO[C@@]2(C)Oc3c(C)c(O)c4c(O)c(c5c(c4c3C2=O)NC2(CCN(CC(C)C)CC2)N=5)=NC(=O)C(C)=CC=C[C@H](C)[C@H](O)[C@@H](C)[C@@H](O)[C@@H](C)[C@H](OC(C)=O)[C@H]1C, the Potency was “inactive”.
For CC=CC(=O)N(CC)c1ccccc1C, the Potency was “inactive”.
With N[C@@]1(C(=O)O)CS(=O)(=O)[C@H]2[C@H](C(=O)O)[C@H]21 the Potency was 9.35 µM (active).
